40 molecules from ChEMBL document CHEMBL3988442, “University of Dundee, Small-Polar-MMV Screening Library” (2021) can be followed below.

The first assay concerns the target T1, Proteasome subunit beta (Trypanosoma cruzi) (UniProt O96673).
T1 sequence (whole entry): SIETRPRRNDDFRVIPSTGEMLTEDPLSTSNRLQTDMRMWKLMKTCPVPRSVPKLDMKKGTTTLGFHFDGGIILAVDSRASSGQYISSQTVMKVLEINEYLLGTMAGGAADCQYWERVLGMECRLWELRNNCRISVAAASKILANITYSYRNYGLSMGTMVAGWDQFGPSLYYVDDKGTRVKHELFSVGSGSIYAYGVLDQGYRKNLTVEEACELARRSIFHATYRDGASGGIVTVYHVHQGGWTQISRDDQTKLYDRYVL
The experiment in a line: Trypanosoma cruzi proteasome chymotrypsin-like activity (TcProtChymo) assay. The class given is functional. More on the design: scale not given: in the data most compounds retested in dose-response had high values. As to conditions: 9.37 µM.
Regarding `COCCc1ncc(CN2CCC(Oc3ccccc3C)CC2)cn1`, the Percent Effect came out at 12.6%.
In the case of `COCCCN1CC2(CCCCN2C(=O)c2ccsc2)CC1=O` (stereo not given), the Percent Effect worked out at 0.601%.
In the case of `CCc1nc(C2CCCN2CCn2cncn2)no1` (stereo not given), the Percent Effect stood at 3.86%.
On to `O=C(NCCOc1ccc(Cl)cc1)N1CCS(=O)(=O)CC1`, for which the Percent Effect was 6.74%.
On to `COC(=O)CC(c1ccccc1)c1oc(C)cc(=O)c1O` (stereo not given), for which the Percent Effect was 1.71%.
Still for that read-out and setting: the value for `COc1ncccc1CNC(=O)c1cccc(C)n1` was 18.5%; that for `CC(C)CN(Cc1nc2c(cnn2C)c(=O)[nH]1)C(C)C` was -3.5%.
With `CC(C)C(=O)N1CCC2(CCCN(CCOc3ccccc3)C2)C1` (stereo not given), the Percent Effect came to 1.63%.
On to `Cc1ccc(-c2nc(CCNC(=O)NC3CCN(C)CC3)co2)cc1`, for which the Percent Effect stood at 12.3%.
Consider `COc1ccc(CNCc2ccnc(N3CCCCC3)c2)cc1OC`, for which the Percent Effect is -1.62%.
Still for that read-out and setting: under `COc1ccc(CC(=O)N2C[C@@H]3COC[C@]3(CN(C)C)C2)cc1` stands 1.15%; under `CC(=O)N1N=C(c2ccccc2)OC1C(=O)NCCc1cccc(Cl)c1` (stereo not given), 8.05%; under `Cc1cnn(CC2CN(CC(=O)N(C)Cc3cccs3)CCO2)c1` (stereo not given), 13.8%.
For the molecule `O=C(CC1CCCC1)N1C[C@@H]2CCN(c3cccnc3)C[C@@H]2C1`, the Percent Effect was 19.3%.
As to `COc1ccc(CN2CCC3(CC(Nc4ccncn4)C3)C2)c(OC)c1` (stereo not given), the Percent Effect came out at 8.21%.
Regarding `Cc1nn(C)c(N(C)C)c1CNCCNS(C)(=O)=O`, the Percent Effect worked out at 9.3%.
In the case of `Cc1cc(-c2nn(C)c(Cl)c2CN2Cc3ccccc3C(O)C2)no1` (stereo not given), the Percent Effect came to 6.34%.
As to `CCc1nnc(CN2CCCC(c3cc(C(F)(F)F)[nH]n3)C2)o1` (stereo not given), the Percent Effect came to 15.3%.
Regarding `CC[C@@H]1N(Cc2ccsc2)CCC[C@]12CCC(=O)N2CCOC`, the Percent Effect was 10.9%.
Take `CC(c1nc(C2CC2)no1)N1CCN(Cc2ccsc2)CC1` (stereo not given): the Percent Effect was determined as 3.67%.
On the same count and under the same terms, the value for `COc1cccc(OC)c1C(=O)N1CCN(c2ccccc2F)CC1` was 12.2%.
As for `O=C(NCC1CC1)C1=NOC2(CCN(S(=O)(=O)c3cccs3)C2)C1` (stereo not given), the Percent Effect worked out at 3.79%.
Take `Cc1ncc(S(C)(=O)=O)c(C2CCCNC2)n1` (stereo not given): the Percent Effect came out at 8.39%.
Still for that read-out and setting: the value for `O=C(NCCc1cccnc1)N1CCCC1c1ccsc1` (stereo not given) was 6.74%.
Consider `CNC(=O)[C@@H]1C[C@H]2CN(Cc3ccco3)C[C@H]2N1C`, for which the Percent Effect came out at 16.7%.
Consider `Cc1ccc(Oc2ccc(NC(=O)NCC3CCOC3)cn2)cc1C` (stereo not given), for which the Percent Effect is 8.79%.
Take `O=C(Cc1n[nH]c2ccccc12)N1CCC(Nc2cccnn2)CC1`: the Percent Effect came out at 13.2%.
Turning to `Cc1cc(C2CCCN(C(=O)c3c(C)nn4cccnc34)C2)n[nH]1` (stereo not given), the Percent Effect amounted to 6.7%.
For the molecule `CC(C)c1nc(C2CCCN2CC(=O)Nc2nncs2)no1` (stereo not given), the Percent Effect was 5.17%.
For the molecule `CCn1ccnc1CN1CCN(CC(O)c2ccccc2)CC1` (stereo not given), the Percent Effect stood at 6.91%.
Regarding `CO[C@@H]1CCN(C(=O)c2ccccn2)[C@H]1Cc1ccccc1`, the Percent Effect is 6.95%.
As to `Cc1noc(C(C)C)c1C(=O)NCCN1CCCCCC1=O`, the Percent Effect was 14.9%.
Take `Cc1noc(C)c1CC(=O)OCC(=O)N1CCc2sccc2C1`: the Percent Effect was 14.3%.
As to `COCc1nc(C(=O)N2CCCC(n3cccn3)C2)cs1` (stereo not given), the Percent Effect was 8.6%.
In the case of `COCCN1CCCN(C(=O)NC(C)Cn2ccnc2)CC1` (stereo not given), the Percent Effect is -0.702%.
Same read-out and setting: the value for `CC(C)(C)n1ncc2c1NC(=O)CC2c1ccsc1` (stereo not given) was 13.2%; that for `O=C(NCCO)c1ccn(-c2ccc3ccccn23)n1` was 19.1%; that for `COc1ncccc1CNC(=O)c1cccnc1O` was 8.79%.
Same read-out and setting: under `CCc1cc(O)nc(C2CCCN2C(=O)c2cc(C)no2)n1` (stereo not given) stands 11.3%; under `O=C(NC[C@]1(O)CN(Cc2ccccc2F)C[C@H]1O)c1ccccn1`, 10.5%.

The species entered for the next assay is Homo sapiens. The assay can be described thus: To identify inhibition of the IFN signalling (Jak-Stat) pathway via expression of an eGFP reporter gene under the control of an IFN-stimulated response element (ISRE) containing MxA promoter. The class given is functional. More on the design: scale not given: direction of the effect not stated beside the values. As to conditions: 30 µM. On the technique in general: A reporter such as luciferase makes a cellular process visible.
On to `COCCc1ncc(CN2CCC(Oc3ccccc3C)CC2)cn1`, for which the Percent Effect was 7.38%.
For `COCCCN1CC2(CCCCN2C(=O)c2ccsc2)CC1=O` (stereo not given), the Percent Effect is 15.2%.
`CCc1nc(C2CCCN2CCn2cncn2)no1` (stereo not given): the Percent Effect worked out at 1.29%.
On to `O=C(NCCOc1ccc(Cl)cc1)N1CCS(=O)(=O)CC1`, for which the Percent Effect stood at 3.33%.
Regarding `COC(=O)CC(c1ccccc1)c1oc(C)cc(=O)c1O` (stereo not given), the Percent Effect stood at 6.47%.
On to `COc1ncccc1CNC(=O)c1cccc(C)n1`, for which the Percent Effect amounted to 18.5%.
Still for that read-out and setting: the value for `CC(C)CN(Cc1nc2c(cnn2C)c(=O)[nH]1)C(C)C` was -18.2%; that for `CC(C)C(=O)N1CCC2(CCCN(CCOc3ccccc3)C2)C1` (stereo not given) was 7.35%; that for `Cc1ccc(-c2nc(CCNC(=O)NC3CCN(C)CC3)co2)cc1` was 9.37%.
For the molecule `COc1ccc(CNCc2ccnc(N3CCCCC3)c2)cc1OC`, the Percent Effect was 25.8%.
Consider `COc1ccc(CC(=O)N2C[C@@H]3COC[C@]3(CN(C)C)C2)cc1`, for which the Percent Effect is -12.9%.
Regarding `CC(=O)N1N=C(c2ccccc2)OC1C(=O)NCCc1cccc(Cl)c1` (stereo not given), the Percent Effect was 8.59%.
With `Cc1cnn(CC2CN(CC(=O)N(C)Cc3cccs3)CCO2)c1` (stereo not given), the Percent Effect was determined as 11.2%.
For `O=C(CC1CCCC1)N1C[C@@H]2CCN(c3cccnc3)C[C@@H]2C1`, the Percent Effect was 35.3%.
As to `COc1ccc(CN2CCC3(CC(Nc4ccncn4)C3)C2)c(OC)c1` (stereo not given), the Percent Effect was determined as 5.35%.
In the case of `Cc1nn(C)c(N(C)C)c1CNCCNS(C)(=O)=O`, the Percent Effect was -6.32%.
Consider `Cc1cc(-c2nn(C)c(Cl)c2CN2Cc3ccccc3C(O)C2)no1` (stereo not given), for which the Percent Effect is 47.5%.
In the case of `CCc1nnc(CN2CCCC(c3cc(C(F)(F)F)[nH]n3)C2)o1` (stereo not given), the Percent Effect is -7.26%.
As for `CC[C@@H]1N(Cc2ccsc2)CCC[C@]12CCC(=O)N2CCOC`, the Percent Effect was -2.54%.
Take `CC(c1nc(C2CC2)no1)N1CCN(Cc2ccsc2)CC1` (stereo not given): the Percent Effect came to 3.35%.
`COc1cccc(OC)c1C(=O)N1CCN(c2ccccc2F)CC1`: the Percent Effect worked out at 46.4%.
As to `O=C(NCC1CC1)C1=NOC2(CCN(S(=O)(=O)c3cccs3)C2)C1` (stereo not given), the Percent Effect was -1.32%.
On to `Cc1ncc(S(C)(=O)=O)c(C2CCCNC2)n1` (stereo not given), for which the Percent Effect was determined as 18.1%.
On to `O=C(NCCc1cccnc1)N1CCCC1c1ccsc1` (stereo not given), for which the Percent Effect came to 13.9%.
Consider `CNC(=O)[C@@H]1C[C@H]2CN(Cc3ccco3)C[C@H]2N1C`, for which the Percent Effect was -13.8%.
On the same count and under the same terms, under `Cc1ccc(Oc2ccc(NC(=O)NCC3CCOC3)cn2)cc1C` (stereo not given) stands -3.33%; under `O=C(Cc1n[nH]c2ccccc12)N1CCC(Nc2cccnn2)CC1`, -4.05%; under `Cc1cc(C2CCCN(C(=O)c3c(C)nn4cccnc34)C2)n[nH]1` (stereo not given), 9.89%.
As to `CC(C)c1nc(C2CCCN2CC(=O)Nc2nncs2)no1` (stereo not given), the Percent Effect came to 7.39%.
For the molecule `CCn1ccnc1CN1CCN(CC(O)c2ccccc2)CC1` (stereo not given), the Percent Effect came to 10.2%.
Consider `CO[C@@H]1CCN(C(=O)c2ccccn2)[C@H]1Cc1ccccc1`, for which the Percent Effect is 8.74%.
For `Cc1noc(C(C)C)c1C(=O)NCCN1CCCCCC1=O`, the Percent Effect is -6.97%.
Consider `Cc1noc(C)c1CC(=O)OCC(=O)N1CCc2sccc2C1`, for which the Percent Effect is 12.1%.
In the case of `COCc1nc(C(=O)N2CCCC(n3cccn3)C2)cs1` (stereo not given), the Percent Effect is -4.23%.
`COCCN1CCCN(C(=O)NC(C)Cn2ccnc2)CC1` (stereo not given): the Percent Effect turned out to be 8.17%.
Turning to `CC(C)(C)n1ncc2c1NC(=O)CC2c1ccsc1` (stereo not given), the Percent Effect was 15.1%.
Turning to `O=C(NCCO)c1ccn(-c2ccc3ccccn23)n1`, the Percent Effect was determined as 7.26%.
As for `COc1ncccc1CNC(=O)c1cccnc1O`, the Percent Effect was -10.7%.
As for `CCc1cc(O)nc(C2CCCN2C(=O)c2cc(C)no2)n1` (stereo not given), the Percent Effect is 20.5%.
As for `O=C(NC[C@]1(O)CN(Cc2ccccc2F)C[C@H]1O)c1ccccn1`, the Percent Effect is 6.15%.
